Data: ChEMBL document CHEMBL4513216, “Probing the Open Global Health Chemical Diversity Library for Multistage-Active Starting Points for Next-Generation Antimalarials” (ACS Infect Dis, 2020)
Hit rate of the full screen: of about 69,000 compounds, about 8,600 (12%) showed an effect of 50% or more. What follows is part of a selection rich in strong results, with near analogues and random picks from the rest.

What follows are molecules tested on Plasmodium berghei (assay: Screen against P. berghei liver stage (PbLuc), transformed with Luciferase, at 10uM). Conditions: tested at 10 uM.
Assay type: functional, HepG2

| SMILES | INHIBITION |
| --- | --- |
| Cc1ccc(F)c(NCc2ccc(C(=O)N(C)C)[nH]2)c1 | -17.9% |
| Cc1oc(C(=O)O)cc1S(=O)(=O)Nc1cc(F)ccc1F | 21% |
| c1ccc(-c2cc(CN3CCc4cncnc4C3)on2)cc1 | -28% |
| CC1(C(=O)N2CCOCC2)CN(Cc2ncc[nH]2)CCO1 (stereo not drawn) | 27.8% |
| CSc1nc(N)cc(N2C[C@H]3CC[C@@H](C2)N(Cc2cscn2)C3=O)n1 | 9.4% |
| Cc1cc(C)n2c(CCCNS(=O)(=O)c3cccs3)nnc2n1 | 31.3% |
| CCc1nc2c(N3CCC4(CC3)CNC(=O)C4)ncnc2o1 | 9.91% |
| CCc1cc(NCc2cc3n(n2)CCCN(S(C)(=O)=O)C3)nc(C)n1 | 53% |
| Nc1nc(N2CCCCCC2)ncc1C(=O)NCc1ccc(F)c(Cl)c1 | 43.8% |
| CN(C)c1cccc(CNCc2ccc(N3CCOCC3)cc2)c1 | 34.1% |
| CC(NC1CCN(CCS(C)(=O)=O)CC1)c1cnn(C(C)C)c1 (stereo not drawn) | -5.22% |
| c1cnnc(N2CCCC2CNc2ncnc3c2CCC3)c1 (stereo not drawn) | -24.2% |
| N#Cc1ccc(F)c(CN(CC(=O)N2CCCC2)CC2CCCO2)c1 (stereo not drawn) | -13.5% |
| O=C(c1ccc(Sc2ccccn2)cc1)N1CCCSCC1 | -1.3% |
| CCCc1nnc(N2CCC(N3CCCCCC3)CC2)o1 | 23.3% |
| O=S(=O)(C1CC1)N1CCC2(CC1)CC(Oc1cccnc1)CO2 (stereo not drawn) | 26.7% |
| O=C(O)C1(Cc2ccc(Cl)cc2)CCN(c2ncccc2F)CC1 | 52% |
| Cc1nn(C)c2nc(N(C)CC3CCN(CC(C)C)C3)sc12 (stereo not drawn) | 74.3% |
| Cc1nc(CN2CCCN(CCCc3ccccc3)CC2)no1 | -34.8% |
| CC(=O)Nc1ccc(OCc2noc(C(=O)N3CCCCCC3)n2)cc1 | 64.7% |
| CC(=O)NC1CCN(c2cc(-c3ccccc3)nc3c(C)c(C)nn23)C1 (stereo not drawn) | -3.58% |
| O=S(=O)(Cc1cc(-c2ccccc2)no1)CC1CCCO1 (stereo not drawn) | -73.1% |
| CC(=O)NCc1nnc2n1CCN(Cc1cccs1)C2 | 76.2% |

| SMILES | INHIBITION |
| --- | --- |
| COCCC(=O)N1CCC2(CCN(Cc3ccc(C)cc3)CC2)C1 | 4.27% |
| CN(Cc1cccc(OC(F)(F)F)c1)Cc1cnn(C)c1 | -6.51% |
| CN(C)C[C@]12COC[C@H]1CN(C(=O)Cc1ccc3c(c1)OCO3)C2 | 23.5% |
| N#Cc1ccc(S(=O)(=O)Nc2cnn(C3CCOCC3)c2)cc1 | 5.51% |
| Cc1ccc(CC(=O)N2CCCC(c3nccs3)C2)cn1 (stereo not drawn) | 3.4% |
| Cn1cnc2c(-c3ccccc3)nc(C3CCNCC3)cc21 | 38.5% |
| COc1cc2c(cc1OC)C(=O)C(Sc1nnnn1C)C2 (stereo not drawn) | 26.4% |
| Cn1c(CN2CCCC(N3CCCCCC3)C2)cc(=O)n(C)c1=O (stereo not drawn) | -10.9% |
| COc1cnc(N2C[C@@H](CN3CCOCC3)[C@@H](CO)C2)nc1 | -35% |
| c1coc(CN2CCC3(CC2)COCCN(CCN2CCCC2)C3)c1 | 0.923% |
| O=C(CCn1cccn1)NCCOc1ccc2c(c1)OCO2 | -13.9% |
| CCOc1ncccc1NC(=O)N1CCN(CC(=O)NC)CC1 | -22.91% |
| Cc1cccc(N2CCC3(CCCN(C(=O)c4cccnc4)C3)CC2)n1 | -1.26% |
| Cn1cc(NS(=O)(=O)c2ccc(F)c(F)c2)ccc1=O | 23.5% |
| CNCc1cc(F)ccc1Oc1ccc(F)cc1F | -13.7% |
| CC(Cn1cccn1)NC(=O)c1cc(C2CC2)nc2c1cnn2C (stereo not drawn) | -6.18% |
| O=C(Nc1ccncc1)NC1CCN(c2ccccc2Cl)C1=O (stereo not drawn) | 50.8% |
| O=C(c1coc(COc2ccccc2F)n1)N1CCCO1 | -4.235% |
| CN(CCN1CCOC1=O)CC(=O)Nc1ccc(Cl)c(Cl)c1 | 37.8% |
| CCn1nc(C)c2nc(C)nc(N(C)Cc3ccco3)c21 | 43.3% |
| Cc1oncc1C(=O)N1CCC2(CCN(Cc3cccc(F)c3)C2=O)C1 (stereo not drawn) | 1.48% |
| CN(C)S(=O)(=O)c1ccc2c(c1)N(Cc1nccn1C)CCC2 | 41.4% |
| COc1ccccc1C(=O)Nc1c(F)c(C(=O)NC2CCCC2)nn1C | 4.48% |

| SMILES | INHIBITION |
| --- | --- |
| Cc1cncc(C(=O)N2CC[C@@H]3[C@H]2CCC(=O)N3CCN(C)C)c1 | 29% |
| Cc1cn2c(n1)C(CNCC1=Cc3cc(Cl)ccc3OC1)CCC2 (stereo not drawn) | 90.2% |
| CC(C)Nc1nc(N2CCOCC2)nc2c1CN(Cc1ccoc1)CC2 | 55.2% |
| Cc1ccc(S(=O)(=O)NC2CNC(=O)C2)cc1C (stereo not drawn) | 38.5% |
| CN1C(=O)CC[C@@H]2[C@H]1CCN2S(=O)(=O)Cc1ccccc1 | 61.5% |
| Cc1c(Cl)cccc1NC(=O)N1CCN(Cc2ccccn2)CC1 | 64.3% |
| c1ccc(CO[C@H]2CO[C@@]3(CCN(Cc4ccoc4)C3)C2)nc1 | 14.2% |
| CC(=O)c1c(C)nn(S(=O)(=O)c2ccc(Cl)cc2)c1C | -16.6% |
| COc1ccc(CN2CCOCC3(CCN(C4CCOCC4)C3)C2)cc1 (stereo not drawn) | 11.6% |
| O=C([C@@H]1CCO[C@@H]2CCN(Cc3ccsc3)C[C@@H]21)N1CCCC1 | 38.1% |
| O=C(c1ccnnc1)N1CCN(Cc2ccncc2)c2ncccc2C1 | 23.3% |
| CN(CC1(O)CCN(c2ccccn2)C1)C(=O)Cc1ccsc1 (stereo not drawn) | 46% |
| CC(=O)N1CCCC(C(=O)N2CCN(Cc3cc(C)on3)CC2)C1 (stereo not drawn) | 71.2% |
| CSCCC(=O)N1CCCC1c1nnc2n1CCCCC2 (stereo not drawn) | 54.3% |
| Cc1cc(C)c(CNC(=O)NCCNc2ccccn2)c(=O)[nH]1 | 46.1% |
| CC(NS(N)(=O)=O)c1ccc(OCc2ccc(F)cc2)cc1 (stereo not drawn) | 14.6% |
| OC(CNCCc1nnc2ccccn12)c1ccc2c(c1)OCO2 (stereo not drawn) | -20.5% |
| CCCOCC1CCN(C(=O)c2cnc(-c3csc(C)n3)nc2O)C1 (stereo not drawn) | -33.9% |
| CN1CCCC1CNC(=O)CCOc1ccc(Br)cc1 (stereo not drawn) | 22.983% |
| Cc1ccc(-n2cc(S(=O)(=O)Nc3cccc(C(=O)O)c3C)cn2)cc1 | 68% |
| COc1ccc(F)cc1-c1ccccc1CC1(C(=O)O)CCOCC1 | 26.7% |
| O=C(c1ccc(C2CCCO2)s1)N1CCN(c2ccccc2F)CC1 (stereo not drawn) | 80.1% |
| CC(=O)N1CCC(N[C@@H]2CC[C@@H]2NS(=O)(=O)c2cccnc2)CC1 | 46.9% |

| SMILES | INHIBITION |
| --- | --- |
| O=C(NC1CC1)N1CCC2(CC1)CC(N1CCOCC1)c1ccccc12 (stereo not drawn) | 43% |
| Cc1ccc(N2CCN(CC3CC3)C3(CCN(C(C)C)CC3)C2=O)cn1 | 27.5% |
| COc1c(C2CCCN2C(=O)c2ccco2)c(C)nn1C (stereo not drawn) | 7.18% |
| c1cncc(CN2CCC3(COCCN(C4CCOCC4)C3)C2)c1 (stereo not drawn) | 17.5% |
| CC(=O)Nc1ccc(CNCC(O)c2ccccc2)cc1 (stereo not drawn) | 39.7% |
| CNC(=O)[C@@H]1C[C@@H](N)CN1c1nc(N2CCCC2)nc(C)c1C | 45.3% |
| Cc1cc(C(=O)NCc2cccs2)c2c(C3CCCN3)noc2n1 (stereo not drawn) | 29.2% |
| CCCC(=O)N1CCCC(C(=O)c2cnn(-c3ccc(F)cc3)c2N)C1 (stereo not drawn) | 17.35% |
| Cc1nc(N2CCN(C)CC2)ncc1C(=O)N1CC[C@](C)(O)[C@H](C)C1 | -10.2% |
| O=C(c1ccc(-c2cccs2)cc1F)N1CCN(CCO)CC1 | 38.7% |
| CCCc1noc(C2CCCCN2C(=O)CCc2cnn(C)c2)n1 (stereo not drawn) | 1.56% |
| CCC(O)CN1CCN(C(=O)c2ccc3c(c2)COC3)CC1 (stereo not drawn) | -9.37% |
| CCN1Cc2cc3c(cc2NCCC1=O)OCO3 | 64.6% |
| Cc1cc(N(C)C)nc(NCCn2cccn2)n1 | -24.4% |
| CN(CC1CCCCO1)c1ncnc2cc(F)ccc12 (stereo not drawn) | 4.68% |
| CC(=O)Nc1ccc(-c2ccccc2CCN)cc1 | -2.43% |
| O=C(NCc1ccco1)[C@@H]1CCO[C@@H]2CCN(c3ncccn3)C[C@H]21 | 17.1% |
| Cc1nc(CN2CCN3C[C@H](Oc4cncnc4)C[C@H]3C2)cs1 | 88.3% |
| Cc1cnn(C2CCCN(C(=O)CCc3nccs3)C2)c1 (stereo not drawn) | 63.9% |
| Cc1nnc(CN2CCC(c3nc4cc(Cl)ccc4o3)CC2)n1C | -0.275% |
| CC(NC(=O)NCCCN(C)S(C)(=O)=O)c1ccncc1 (stereo not drawn) | 1.77% |
| CNC(=O)c1ncn2c1CN(CCC(C)C)S(=O)(=O)c1ccccc1-2 | 64.9% |
| Cc1cc(C2CCCN(S(=O)(=O)c3cn[nH]c3)C2)ccn1 (stereo not drawn) | 19.6% |

| SMILES | INHIBITION |
| --- | --- |
| CN1CCN(c2ncc(-c3cnccn3)c([C@H]3CCCO3)n2)CC1 | 14.7% |
| CC(NCc1cnc(N2CCN(C)CC2)nc1)c1ccc(F)cc1 (stereo not drawn) | 26.5% |
| COc1ccc(S(=O)(=O)N2Cc3c(CN(C)C)nn(C)c3C2)cc1 | -6.23% |
| Cc1cc(N(C)C)nc(N2CCn3c(C)nnc3C2)n1 | 51.1% |
| Cc1nnc2n1CCN(C(=O)c1cc(C)n(-c3ccccc3)c1C)C2 | 44.3% |
| Cc1cnc(N2CC[C@@H]3O[C@@H](COCc4ccccn4)CC[C@@H]32)nc1 | 41.6% |
| Cc1nc(CN2C(=O)CC[C@@H]3[C@H]2CCN3C2CCOC2)cs1 (stereo partly drawn) | -54.9% |
| CN1CCc2c(C#N)c(NCc3ccccc3)n3cnnc3c2C1 | 24.2% |
| CC(C)(O)CCc1cccc(C(=O)NCc2cnn3cccnc23)c1 | 54.5% |
| O=C(NCc1cccs1)[C@H]1CC[C@@H]2[C@@H](CCN2c2ncccn2)O1 | -50.8% |
| Cc1cc(-n2nc(C3CC3)nc2-c2csnn2)ccn1 | 19.5% |
| COc1ccnc(N2CCN(C(=O)c3ccn(C)c(=O)c3)CC2)n1 | -21.8% |
| c1cnc(Nc2ccc(C3CCCCN3Cc3ccncc3)cn2)nc1 (stereo not drawn) | 23.3% |
| OC1CCN(Cc2cc3c(cc2Br)OCCO3)CC1 | 28.3% |
| Cc1cc(C)n(CCN2CCC(N(C)Cc3nnc(C)n3C)C2)n1 (stereo not drawn) | 54.6% |
| CO[C@H]1CN(Cc2ccc(F)cc2)CC[C@@]12CCCO2 | 25.6% |
| O=C(O)CNc1cc(-c2cc(C(=O)NC3CC3)ccn2)c2cc[nH]c2n1 | -21.1% |
| CC(C)Cn1cc(C(=O)NC2CCS(=O)(=O)C2)c2ccccc2c1=O (stereo not drawn) | 28.6% |
| O=C1CCC2(CCNCC2)CN1Cc1nnc2ccccn12 | 42.1% |
| N#Cc1ccc(CCC(=O)N2CCC(CN3CCOCC3)CC2)cc1 | 37.7% |
| CN1CCN(C2CCN(CCCOc3ccc(F)cc3)CC2)C1=O | 47% |
